# Experimental data: PubChem BioAssay (Tox21)
# Records with an inconclusive call do not appear. Calls of active or inactive are those of the source. Calls follow the shape of the dose curve; as a rule, active = well fitted activation curve with a large enough effect in the signal ratio in the repeat runs (not every such curve was filed as active); inconclusive = weak or mixed curves, or effect the other way; inactive = no such curve, though single readings can be large or run the other way; the % refers to the signal ratio.
# Target: Glucocorticoid receptor (Homo sapiens) (UniProt P04150)
# Sequence (P04150 whole entry, looked up): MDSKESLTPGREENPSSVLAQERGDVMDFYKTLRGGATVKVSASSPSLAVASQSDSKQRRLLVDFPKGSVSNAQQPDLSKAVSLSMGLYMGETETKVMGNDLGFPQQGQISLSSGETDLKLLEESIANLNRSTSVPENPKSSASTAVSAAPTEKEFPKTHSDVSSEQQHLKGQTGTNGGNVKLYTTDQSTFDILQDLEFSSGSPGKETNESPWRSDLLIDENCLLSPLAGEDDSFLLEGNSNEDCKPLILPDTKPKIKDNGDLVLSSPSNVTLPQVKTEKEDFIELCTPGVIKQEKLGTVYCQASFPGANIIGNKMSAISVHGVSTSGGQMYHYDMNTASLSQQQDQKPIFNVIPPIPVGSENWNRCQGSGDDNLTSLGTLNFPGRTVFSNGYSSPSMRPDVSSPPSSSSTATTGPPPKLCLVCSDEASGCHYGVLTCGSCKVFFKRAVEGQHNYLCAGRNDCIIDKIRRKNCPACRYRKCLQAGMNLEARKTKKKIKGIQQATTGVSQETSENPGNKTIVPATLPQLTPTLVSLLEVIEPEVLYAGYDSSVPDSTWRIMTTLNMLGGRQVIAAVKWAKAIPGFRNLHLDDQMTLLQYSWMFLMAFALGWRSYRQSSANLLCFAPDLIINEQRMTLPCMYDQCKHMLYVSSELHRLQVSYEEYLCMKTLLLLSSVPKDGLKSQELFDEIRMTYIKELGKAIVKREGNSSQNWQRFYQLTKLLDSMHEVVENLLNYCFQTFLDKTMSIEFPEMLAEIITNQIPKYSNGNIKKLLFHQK
# Test: qHTS assay to identify small molecule agonists of the glucocorticoid receptor (GR) signaling pathway (AID 720691)
# Settings: GR-bla HeLa, beta-lactamase reporter ratio, 18 h; series mostly up to 62.4 µM; activation: at the top concentration
# Excerpt: U.S. Tox21 Program National Center for Advancing Translational Sciences [NCATS] NIH Chemical Genomics Center [NCGC] U.S. Environmental Protection Agency [EPA] National Institutes of Environmental Health Sciences [NIEHS] National Toxicology Program [NTP] U.S. Food and Drug Administration [FDA] Tox21 Assay Overview: The Glucocorticoid receptor (GR) is one of the members of the nuclear receptor family of ligand-dependent transcription factors. GR plays a critical role in carbohydrate, protein and lipid metabolisms and programmed cell death. CellSensor GR-bla HeLa cell line (Invitrogen) contains a beta-lactamase reporter gene under the control of the glucocorticoid response element stably integrated into HeLa cells, a cervical cancer cell line that expresses glucocorticoid receptor. The activation of the reporter gene under culture conditions can be detected by fluorescence intensity. This cell line has been used to screen the Tox21 10K compound library and to identify the compounds that activate the GR signaling.
# Tox21 Assay Protocol Summary: The GR-bla HeLa cells were dispensed at 1500 cells/6 ul/well in 1536-well black wall/clear bottom plates using a Multidrop Combi (ThermoFisher Scientific, Waltham, MA) dispenser. After the assay plates were incubated at a 37 C/5% CO2 incubator for 4 hours, 23 nL of compounds dissolved in DMSO, positive controls or DMSO only was transferred to the assay plate by a pintool station (Kalypsys, San Diego, CA). The plates were incubated at 37 C for 18 hours. After 1 uL of LiveBLAzerTM B/G FRET substrate was added using a Flying Reagent Dispenser (Aurora Discovery, San Diego, CA), the plates were incubated at room temperature for 2 hours, and fluorescence intensity was measured by an Envision plate reader (PerkinElmer, Shelton, CT).
# % is scaled to controls: 0 for no effect and ±100 for the full control effect.
Compound,activation,Potency
O=C(Nc1ccc2c(c1)Cc1ccccc1-2)C(F)(F)F,-5.77% (inactive),
CC/C=C\CCO,0.539% (inactive),
Cc1ccc2ccccc2c1[N+](=O)[O-],0.13% (inactive),
O=C(OCCOCCOCCOC(=O)c1ccccc1)c1ccccc1,-0.443% (inactive),
C=CC(C)(O)CC/C=C(/C)CCC=C(C)C (stereo not given),-0.0014% (inactive),
Cc1nc(C)c(C)nc1C,-2.46% (inactive),
CCCCC(CC)COCCC#N (stereo not given),0.262% (inactive),
C1CCN(CN2CCCCC2)CC1,2.65% (inactive),
CCCCCCCCCCCC(=O)OCC,-0.547% (inactive),
OCCCO,-0.97% [at 79.2 µM] (inactive),
CC(=O)Nc1cccc(N)c1,0.285% [at 79.2 µM] (inactive),
C1=COCCC1,0.721% (inactive),
CCOC(=O)CC(O)(CC(=O)OCC)C(=O)OCC,0.0442% (inactive),
CCCCCO,0.224% (inactive),
O=C1c2ccccc2C(=O)C1c1ccc2cc(S(=O)(=O)O)cc(S(=O)(=O)O)c2n1,-6.42% [at 79.2 µM] (inactive),
O=[N+]([O-])c1ccc(Cl)cc1Cl,-0.925% (inactive),
Nc1nc(Cl)nc2c1ncn2[C@H]1C[C@H](O)[C@@H](CO)O1,,inactive
CCCCCCOC(=O)c1ccccc1,-3.56% (inactive),
CC1=CC(=C(c2ccc(N)cc2)c2ccc(N)cc2)C=CC1=N,-0.66% [at 6.9 µM] (inactive),
O=c1[nH][nH]c2ccccc12,-3.28% [at 79.2 µM] (inactive),

Compound,activation,Potency
CC(C)(O)C(=O)O,-1.59% (inactive),
CCCc1nc(C)c2c(=O)[nH]c(-c3cc(S(=O)(=O)N4CCN(CC)CC4)ccc3OCC)nn12,-0.99% (inactive),
C[C@H](CN1CCCC1)C(=O)c1ccc(C(F)(F)F)cc1,-2.81% (inactive),
O=C(O)c1ccccc1-n1cc(C(=O)O)c(=O)c2cc(Nc3c(F)cc(F)cc3Cl)c(Cl)cc21,-0.137% (inactive),
N#C[C@@H]1CC(F)(F)CN1C(=O)CNC1CC2CCC(C1)N2c1ncccn1 (stereo not given in full),0.0612% (inactive),
CC(C)CC(C)(C)C,-0.077% [at 79.2 µM] (inactive),
CO[C@@H]1COCC[C@@H]1N[C@@H]1CC[C@@](C(=O)N2CCc3ncc(C(F)(F)F)cc3C2)(C(C)C)C1,0.298% (inactive),
CC1=C(C)C(=O)C(C(CCCCCC(=O)O)c2ccccc2)=C(C)C1=O (stereo not given),-1.72% (inactive),
C=CCCC,-0.276% [at 79.2 µM] (inactive),
CC(CCl)OC(C)CCl (stereo not given),-2.97% (inactive),
Cc1c(N=C=O)cccc1N=C=O,-0.223% [at 79.2 µM] (inactive),
COc1cc(C)c(Cc2cnc(N)nc2N)cc1OC,-0.889% (inactive),
CC1(C)CC(=O)CC(C)(C)N1,0.423% (inactive),
CC(C(=O)O)c1ccc(/C=C2\CCCCC2=O)cc1 (stereo not given),-1.98% (inactive),
O=C(O)c1ccc(O)c(O)c1,0.5% (inactive),
Cc1cccc(C)c1NC(=O)CN1CCCC1,0.103% (inactive),
CCCOC(C)=O,-2.04% (inactive),
CC(=O)c1ccc(Cl)c(Cl)c1Cl,-4.65% (inactive),
C/C=C1\[C@H]2C=C(C)C[C@]1(N)c1ccc(=O)[nH]c1C2,6.3% (inactive),
CC(C)C/C=C(\C=O)c1ccccc1,-6.1% (inactive),
